For part of these data: Results with a measured potency or affinity are listed apart. Activity calls are given as the source filed them.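 Rule for the calls, unless noted: active = at least 20% inhibition of 6-phosphogluconate dehydrogenase activity; inactive = the rest.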
Assays:
[1] = molecular target: 6-phosphogluconate dehydrogenase, decarboxylating (Homo sapiens) (UniProt P52209); assay: 6PGD enzyme inhibitors, primary screen, biochemical, human, recombinant enzyme, NADPH absorbance (AID 1159550); conditions: recombinant 6PGD, NADPH absorbance 341 nm; at 10 µM; stronger effect = higher value
Chain of 6-phosphogluconate dehydrogenase, decarboxylating (Homo sapiens) (P52209 whole entry, looked up, the tested form may be a part): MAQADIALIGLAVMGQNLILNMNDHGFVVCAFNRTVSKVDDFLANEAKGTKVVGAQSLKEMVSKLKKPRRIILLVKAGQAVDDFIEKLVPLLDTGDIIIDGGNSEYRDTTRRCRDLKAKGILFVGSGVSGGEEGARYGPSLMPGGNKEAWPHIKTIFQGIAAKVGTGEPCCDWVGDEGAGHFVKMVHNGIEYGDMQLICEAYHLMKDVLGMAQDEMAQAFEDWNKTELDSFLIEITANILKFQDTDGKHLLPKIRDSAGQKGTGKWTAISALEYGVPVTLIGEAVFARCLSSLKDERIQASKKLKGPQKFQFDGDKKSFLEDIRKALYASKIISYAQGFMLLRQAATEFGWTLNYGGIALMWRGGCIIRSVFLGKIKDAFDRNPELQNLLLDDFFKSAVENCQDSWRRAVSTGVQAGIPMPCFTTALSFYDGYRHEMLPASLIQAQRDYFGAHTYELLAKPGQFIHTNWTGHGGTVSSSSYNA

[2] = molecular target: Mitogen-activated protein kinase 7 (Homo sapiens) (UniProt Q13164); assay: ERK5 transactivation activators in reporter cells, primary screen, cell-based, HTS (AID 1508626;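 active = luciferase signal above three times the same-plate solvent-only control wells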;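 note: luciferase driven by Gal4-ERK5 fusion binding five Gal4 sites before minimal TATA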); conditions: HeLa Gal4-ERK5 transactivation, 18 h, at 5 µM, stronger effect = higher value
Chain of Mitogen-activated protein kinase 7 (Homo sapiens) (Q13164 whole entry, looked up, the tested form may be a part): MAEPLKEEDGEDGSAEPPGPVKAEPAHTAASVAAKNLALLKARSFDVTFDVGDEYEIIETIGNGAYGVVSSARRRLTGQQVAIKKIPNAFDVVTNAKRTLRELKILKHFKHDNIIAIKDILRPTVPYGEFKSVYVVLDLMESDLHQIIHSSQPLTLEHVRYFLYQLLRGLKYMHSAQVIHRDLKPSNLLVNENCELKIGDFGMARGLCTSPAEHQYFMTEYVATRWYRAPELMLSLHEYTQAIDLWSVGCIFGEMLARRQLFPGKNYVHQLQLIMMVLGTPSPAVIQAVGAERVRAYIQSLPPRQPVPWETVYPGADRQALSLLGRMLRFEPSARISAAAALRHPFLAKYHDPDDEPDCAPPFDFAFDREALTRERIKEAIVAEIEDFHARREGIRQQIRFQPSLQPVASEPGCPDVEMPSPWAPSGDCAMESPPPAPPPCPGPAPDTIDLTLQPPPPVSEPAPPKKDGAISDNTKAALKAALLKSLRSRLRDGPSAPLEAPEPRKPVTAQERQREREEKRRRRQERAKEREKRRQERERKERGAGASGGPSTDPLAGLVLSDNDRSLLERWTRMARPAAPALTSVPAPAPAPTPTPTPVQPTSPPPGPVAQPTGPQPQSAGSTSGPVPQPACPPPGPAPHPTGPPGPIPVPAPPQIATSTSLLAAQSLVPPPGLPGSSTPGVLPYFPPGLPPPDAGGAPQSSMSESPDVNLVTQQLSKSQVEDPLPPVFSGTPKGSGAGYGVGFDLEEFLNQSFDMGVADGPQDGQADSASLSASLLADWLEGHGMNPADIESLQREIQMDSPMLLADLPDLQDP

[3] = liver-stage malaria parasite growth inhibition, primary screen, cell-based, HepG2, luciferase luminescence, HepG2 viability (AID 624349; in the data active = parasite load remaining mostly below about 12%, no sharp cut-off; inactive = mostly above about 10%;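 note: 100% = mean of DMSO negative control wells on the same plate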); conditions: P. berghei liver stage in HepG2, luciferase luminescence, concentration not given here; parasite load remaining: stronger effect = lower value; viability: measured here: HepG2 viability without parasites
[4] = polyglutamine-triggered caspase-3 activation inhibitors, cell-based (AID 1583); conditions: polyglutamine-induced caspase-3 activation, cell assay; stronger effect = higher value;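 tested at 10 µM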
[5] = suppressors of polyQ aggregation in yeast, 75Q-TubU reporter (AID 1593); conditions: Yeast 75Q polyglutamine aggregation reporter
[6] = rescue of polyQ-huntingtin neuronal dysfunction in worms, whole organism, C. elegans mechanosensory neurons, N-terminal huntingtin (AID 1599); conditions: touch response, stronger effect = higher value
[7] = inhibitors of mitochondrial cytochrome c release, biochemical, purified mitochondria (AID 1603); conditions: stronger effect = lower value;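 note: mouse liver mitochondria challenged with calcium chloride; signal normalized to the plate average as 100%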
[8] = inhibitors of polyQ protein aggregation (AID 1604); conditions: polyglutamine-induced protein aggregation inhibition assay; stronger effect = higher value; tested at 2.5 µM
[9] = enhancers of glutamate uptake in motor neurons, MN-1 cell line (AID 1612); conditions: MN-1 motor neuron cells, stronger effect = higher value;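 note: tested at 1 µM final; 0% = mean of DMSO vehicle wells on each plate; positive means more glutamate uptake than control and negative means less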
[10] = reducers of polyQ inclusions in PC12 cells, cell-based, NGF-treated PC12, GFPQ80 (AID 1614); conditions: PC12 NGF-treated GFP-polyQ80 inclusion reduction;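 note: lower means fewer inclusions and 0 means no inclusions at all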
[11] = suppressors of polyglutamine aggregation in yeast, 75Q-TubH (AID 1616); conditions: S. cerevisiae 75Q-TubH polyglutamine aggregation suppression; stronger effect = higher value

In the case of COc1ccc(-c2cc(=O)c3ccccc3o2)cc1, the inhibition [1] was -3.26% (inactive) and the luciferase signal [2] was 112 AU (inactive).

In the case of COc1ccc(-c2oc3cc(O[C@@H]4O[C@H](CO)[C@@H](O)[C@H](O)[C@H]4O)c(OC)c(O)c3c(=O)c2OC)cc1O, the inhibition [1] was -33.5% (inactive) and the luciferase signal [2] was 172 AU (inactive).

In the case of COc1cc(OC)c2c(c1Cl)O[C@@]1(C(=O)CC(=O)C[C@H]1C)C2=O, the inhibition [1] was 4.62% (inactive) and the luciferase signal [2] was 48 AU (inactive).

For CC[C@H](CC[C@@H](C)[C@H]1CC[C@H]2[C@@H]3CC=C4C[C@@H](OC(C)=O)CC[C@]4(C)[C@H]3CC[C@]12C)C(C)C, the inhibition [1] was 9.08% (inactive) and the luciferase signal [2] was 36 AU (inactive).

In the case of C[C@H](CCC(=O)O)[C@H]1CC[C@H]2[C@@H]3CC[C@@H]4C[C@H](O)CC[C@]4(C)[C@H]3C[C@H](O)[C@]12C, the inhibition [1] was -3.07% (inactive) and the luciferase signal [2] was 28 AU (inactive).

For COS(C)(=O)=O, the inhibition [1] was 6.76% (inactive) and the luciferase signal [2] was 124 AU (inactive).

With CC1/C(=N/O)C[C@@H]2C[C@H]1C2(C)C (stereo not given in full) the inhibition [1] was -7.59% (inactive) and the luciferase signal [2] was 52 AU (inactive).

With COc1cc2ccc(=O)oc2c(O)c1O the inhibition [1] was 13.8% (inactive) and the luciferase signal [2] was 76 AU (inactive).

With C[N+]1(C)C[C@H](O)C[C@H]1C(=O)[O-] the inhibition [1] was 0.213% (inactive) and the luciferase signal [2] was 60 AU (inactive).

For COC1=C[C@@H](C)[C@@H]2C[C@H]3OC(=O)C[C@H]4C(C)=C(OC)C(=O)[C@H]([C@@]2(C)C1=O)[C@@]34C, the inhibition [1] was -9.87% (inactive) and the luciferase signal [2] was 40 AU (inactive).

In the case of CC(=O)Oc1c(-c2ccccc2)oc2c(CC=C(C)C)c3c(c(OC(C)=O)c2c1=O)C=CC(C)(C)O3, the inhibition [1] was 7.48% (inactive) and the luciferase signal [2] was 40 AU (inactive).

With CC1(C)C2CC(=O)O[C@@]3(C)C4=CC(=O)O[C@@H](c5ccoc5)[C@]4(C)CCC3[C@@]2(C)C=C[C@H]1O (stereo not given in full) the inhibition [1] was 9.39% (inactive) and the luciferase signal [2] was 20 AU (inactive).

In the case of COC(=O)C[C@H]1C(C)(C)[C@H](OC(C)=O)[C@@H]2CC3=C4CC(=O)O[C@@H](c5ccoc5)[C@]4(C)CC[C@@H]3C1(C)C2=O, the inhibition [1] was 7.02% (inactive) and the luciferase signal [2] was 24 AU (inactive).

In the case of C[C@H]1C(=O)CC[C@@H]2[C@]1(C)CC[C@H]1[C@@]2(C)CC[C@@]2(C)[C@@H]3CC(C)(C)CC[C@]3(C)CC[C@]12C, the inhibition [1] was 7.58% (inactive) and the luciferase signal [2] was 88 AU (inactive).

For CC(C)CCC[C@@H](C)[C@H]1CC[C@H]2C3=CC[C@H]4C[C@@H](O)CC[C@]4(C)[C@H]3CC[C@]12C, the inhibition [1] was 4.86% (inactive) and the luciferase signal [2] was 56 AU (inactive).

With CC(=O)O[C@H]1C[C@@H](OC(C)=O)C(C)(C)[C@@H]2C[C@@H](OC(C)=O)[C@]3(C)[C@H](CC[C@@]4(C)[C@H](c5ccoc5)OC(=O)[C@H]5O[C@@]534)[C@@]12C the inhibition [1] was -4.75% (inactive) and the luciferase signal [2] was 12 AU (inactive).

In the case of COc1cc(O)c2c(=O)cc(-c3ccc(OC)c(-c4c(O)cc(O)c5c(=O)cc(-c6ccc(O)cc6)oc45)c3)oc2c1, the inhibition [1] was -1.48% (inactive) and the luciferase signal [2] was 24 AU (inactive).

For C=C1C2CCC3(C)C(c4ccoc4)OC(=O)CC13OC1CC(=O)C(C)(C)C(CC(=O)OC)C12C (stereo not given), the inhibition [1] was -8.25% (inactive) and the luciferase signal [2] was 16 AU (inactive).

With CC(=O)O[C@]1(C)CC[C@@]23C[C@@H]1C(C)(C)[C@@H]2CC[C@H]3C the inhibition [1] was 13.3% (inactive) and the luciferase signal [2] was 56 AU (inactive).

With COC(=O)c1c(OC)cc2c(c1C)Oc1c(Cl)c(OC(C)=O)c(Cl)c(C)c1C(=O)O2 the inhibition [1] was -6.07% (inactive) and the luciferase signal [2] was 44 AU (inactive).

In the case of O=C(Cc1cccs1)N[C@@H]1C(=O)N2C(C(=O)[O-])=C(C[n+]3ccccc3)CS[C@H]12, the inhibition [1] was 0.514% (inactive) and the luciferase signal [2] was 112 AU (inactive).

With O=c1cc(-c2ccc(O)cc2)oc2cc(O[C@@H]3O[C@H](CO)[C@@H](O)[C@H](O)[C@H]3O)cc(O)c12 the inhibition [1] was -5.65% (inactive) and the luciferase signal [2] was 120 AU (inactive).

In the case of CC1(C)CC[C@]2(C)CC[C@]3(C)C(=CC[C@@H]4[C@@]5(C)CC[C@H](O)C(C)(C)[C@@H]5CC[C@]43C)[C@@H]2C1, the inhibition [1] was 10.2% (inactive) and the luciferase signal [2] was 20 AU (inactive).

For COc1cc(C)c(C(=O)O)c(O)c1, the inhibition [1] was -0.391% (inactive) and the luciferase signal [2] was 80 AU (inactive).

In the case of C/C(=C\CO)CCC[C@H](C)CCC[C@H](C)CCCC(C)C, the inhibition [1] was 5.74% (inactive) and the luciferase signal [2] was 72 AU (inactive).

For COc1ccc(-c2coc3cc(OC)cc(OC)c3c2=O)cc1, the inhibition [1] was 4.5% (inactive) and the luciferase signal [2] was 60 AU (inactive).

In the case of CC(C)c1c(O)ccc2c1CC[C@H]1C(C)(C)CCC[C@]21C, the inhibition [1] was -7.32% (inactive) and the luciferase signal [2] was 20 AU (inactive).

For Cc1cc(=O)c2c(O)cc(O)c(C)c2o1, the inhibition [1] was 9.08% (inactive) and the luciferase signal [2] was 132 AU (inactive).

In the case of CC(=O)O[C@@H]1CC(=O)[C@@]2(C)C(CC(=O)[C@]3(C)C2CC[C@@]2(C)[C@H](c4ccoc4)OC(=O)C4OC423)C1(C)C (stereo not given in full), the inhibition [1] was 9.95% (inactive) and the luciferase signal [2] was 24 AU (inactive).

With O=C1CC[C@]23/C=C\C(=O)NCCCCNCCCNC(=O)/C=C\c4ccc(c2c4)O[C@@H]3C1 the inhibition [1] was -0.518% (inactive) and the luciferase signal [2] was 36 AU (inactive).

In the case of COC(=O)C[C@H]1C(C)(C)[C@@H](OC(C)=O)[C@@H]2CC3C4CC(=O)O[C@@H](c5ccoc5)[C@]4(C)CCC3[C@@]1(C)C2=O (stereo not given in full), the inhibition [1] was 7.27% (inactive) and the luciferase signal [2] was 28 AU (inactive).

With O=C(CCCCCCCCCCCCC1CCCC1)Nc1ccc(S(=O)(=O)c2ccc(NC(=O)CCCCCCCCCCCCC3CCCC3)cc2)cc1 the parasite load remaining [3] was 65.7% (inactive), the viability [3] was 90.8% and the inhibition [1] was 6.93% (inactive). For the same compound, the luciferase signal [2] was 32 AU (inactive).

For COc1cc2c3cc1Oc1c(OC)c(OC)cc4c1[C@@H](Cc1ccc(O)c(c1)Oc1ccc(cc1)C[C@@H]3N(C)CC2)N(C)CC4, the inhibition [1] was 14.7% (inactive) and the luciferase signal [2] was 64 AU (inactive).

For C[C@H]1[C@H](C)CC[C@]2(C(=O)O)CC[C@]3(C)C(=CC[C@@H]4[C@@]5(C)C[C@@H](O)[C@H](O)[C@@](C)(CO)[C@@H]5[C@H](O)C[C@]43C)[C@H]12, the inhibition [1] was 2.44% (inactive) and the luciferase signal [2] was 48 AU (inactive).

With O=C(NCO)c1cccnc1 the inhibition [1] was -8.21% (inactive) and the luciferase signal [2] was 68 AU (inactive).

Compound COc1ccc(/C=C/c2cc(O)cc(O[C@@H]3O[C@H](CO)[C@@H](O)[C@H](O)[C@H]3O)c2)cc1O has an inhibition [4] of 4.89%, a score [5] of 1.27 and a rescue above control [6] of -0.21. The cytochrome c release ratio [7] was 0.78, the inhibition of aggregation [8] was 12.9% and the glutamate uptake change [9] was 4.82%. For the same compound, the inclusion score [10] was 2, the aggregation suppression score [11] was 1.41 and the inhibition [1] was -5.87% (inactive).

Work on CC(N)C(=O)NC(Cc1ccccc1)C(=O)O (stereo not given) yielded an inhibition [4] of 17.1%, a score [5] of 1.2 and a rescue above control [6] of 1.23. It also gave a cytochrome c release ratio [7] of 1.13, an inhibition of aggregation [8] of 77.8% and a glutamate uptake change [9] of 2.41%. The inclusion score [10] was 2, the aggregation suppression score [11] was 1.4 and the inhibition [1] was 16.4% (inactive).

Reference: PubChem BioAssay
